# Experiments:
# Test in all cases: DAPPL (digital affinity profiling via proximity ligation, sequencing); 10 mM Tris-HCl pH 7.5, 50 mM NaCl, 1 mM DTT, 4% glycerol, room temperature, 30 min; GST-TFs on glutathione beads, 16-mer random dsDNA library, 0.1% formaldehyde crosslink after washing; high values mean tight binding
# Settings in all cases: protein: recombinant; tags: N-terminal GST; dsDNA, one strand shown
# FLI1 = target: T1, FLI1 (Homo sapiens, UniProt Q01543 1-452)
# T1 sequence: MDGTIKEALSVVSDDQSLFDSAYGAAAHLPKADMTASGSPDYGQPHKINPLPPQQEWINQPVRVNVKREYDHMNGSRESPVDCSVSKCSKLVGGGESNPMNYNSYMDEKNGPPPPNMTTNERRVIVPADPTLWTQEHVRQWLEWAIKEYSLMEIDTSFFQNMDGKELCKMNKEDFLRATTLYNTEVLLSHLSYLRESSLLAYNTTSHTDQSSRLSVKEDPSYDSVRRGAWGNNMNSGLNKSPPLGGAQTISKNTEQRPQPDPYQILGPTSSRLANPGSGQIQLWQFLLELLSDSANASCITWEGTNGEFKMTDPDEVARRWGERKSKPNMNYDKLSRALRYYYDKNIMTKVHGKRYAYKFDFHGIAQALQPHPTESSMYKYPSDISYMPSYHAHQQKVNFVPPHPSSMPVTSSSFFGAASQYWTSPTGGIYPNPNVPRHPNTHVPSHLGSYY
# Outline: (§1)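 Pools were built from human transcription factors expressed in yeast as GST fusions, captured on glutathione beads and DNA-barcoded, along with a tag-only sample. Incubation with 200 nmole of a 16-mer random double-stranded DNA library lasted 30 min at room temperature in Tris/NaCl/DTT/glycerol buffer, and was followed by washing, 0.1% formaldehyde crosslinking, proximity ligation, PCR amplification and Illumina NextSeq500 sequencing. Binding signal is the quotient of each hexamer's read frequency for a factor and its frequency for the tag-only sample.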
# GABPA = target: T2, GABPA (Homo sapiens, UniProt Q06546 1-454)
# T2 sequence: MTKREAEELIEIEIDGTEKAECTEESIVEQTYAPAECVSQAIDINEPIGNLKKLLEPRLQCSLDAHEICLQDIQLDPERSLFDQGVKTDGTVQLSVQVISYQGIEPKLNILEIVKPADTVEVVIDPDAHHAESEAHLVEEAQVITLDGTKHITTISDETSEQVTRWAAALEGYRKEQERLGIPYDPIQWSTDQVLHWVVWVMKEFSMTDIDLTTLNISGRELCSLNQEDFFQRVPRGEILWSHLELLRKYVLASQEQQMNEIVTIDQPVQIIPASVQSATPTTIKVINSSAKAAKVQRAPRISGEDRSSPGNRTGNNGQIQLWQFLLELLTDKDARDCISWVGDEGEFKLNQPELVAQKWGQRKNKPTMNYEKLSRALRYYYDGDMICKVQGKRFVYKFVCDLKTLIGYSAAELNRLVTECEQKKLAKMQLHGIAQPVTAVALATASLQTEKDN
# Outline: as §1
# ERG = target: T3, ERG (Homo sapiens, UniProt P11308 1-479)
# T3 sequence: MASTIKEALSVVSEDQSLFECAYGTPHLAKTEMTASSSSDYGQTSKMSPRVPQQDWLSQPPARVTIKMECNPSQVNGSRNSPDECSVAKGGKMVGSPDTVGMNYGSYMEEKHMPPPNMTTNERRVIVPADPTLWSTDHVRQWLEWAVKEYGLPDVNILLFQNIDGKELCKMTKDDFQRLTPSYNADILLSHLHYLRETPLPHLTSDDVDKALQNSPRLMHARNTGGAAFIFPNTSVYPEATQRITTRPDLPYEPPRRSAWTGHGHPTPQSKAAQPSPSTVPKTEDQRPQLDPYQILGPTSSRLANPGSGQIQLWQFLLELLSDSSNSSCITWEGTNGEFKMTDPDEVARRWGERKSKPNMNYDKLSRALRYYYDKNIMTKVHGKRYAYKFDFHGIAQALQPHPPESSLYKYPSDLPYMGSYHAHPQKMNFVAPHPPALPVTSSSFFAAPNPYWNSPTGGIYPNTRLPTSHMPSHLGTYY
# Outline: as §1
# EHF = target: T4, EHF (Homo sapiens, UniProt Q9NZC4 1-300)
# T4 sequence: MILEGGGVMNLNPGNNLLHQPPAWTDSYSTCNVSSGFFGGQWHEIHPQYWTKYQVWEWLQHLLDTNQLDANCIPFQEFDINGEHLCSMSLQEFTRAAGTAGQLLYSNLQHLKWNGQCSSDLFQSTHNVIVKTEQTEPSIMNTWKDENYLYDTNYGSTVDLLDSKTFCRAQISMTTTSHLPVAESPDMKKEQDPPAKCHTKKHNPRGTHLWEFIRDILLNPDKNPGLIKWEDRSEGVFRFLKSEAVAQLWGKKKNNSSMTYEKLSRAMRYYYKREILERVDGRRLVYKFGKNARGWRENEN
# Outline: as §1
# SPI1 = SPI1 (Homo sapiens, UniProt P17947 1-270)
# Outline: as §1
# ETV5 = ETV5 (Homo sapiens, UniProt P41161 1-510)
# Outline: as §1
# ETV2 = target: T5, ETV2 (Homo sapiens, UniProt O00321 1-342)
# T5 sequence: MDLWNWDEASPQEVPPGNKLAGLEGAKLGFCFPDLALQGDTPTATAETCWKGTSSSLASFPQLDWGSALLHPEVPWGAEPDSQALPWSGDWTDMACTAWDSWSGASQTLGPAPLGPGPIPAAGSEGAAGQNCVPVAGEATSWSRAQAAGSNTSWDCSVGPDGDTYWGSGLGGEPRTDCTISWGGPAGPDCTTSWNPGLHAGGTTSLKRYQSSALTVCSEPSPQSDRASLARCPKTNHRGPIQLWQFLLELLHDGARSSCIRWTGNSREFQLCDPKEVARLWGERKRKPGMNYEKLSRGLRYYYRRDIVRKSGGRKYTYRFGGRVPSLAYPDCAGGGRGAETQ
# Outline: as §1
# ELF3 = target: T6, ELF3 (Homo sapiens, UniProt P78545 1-371)
# T6 sequence: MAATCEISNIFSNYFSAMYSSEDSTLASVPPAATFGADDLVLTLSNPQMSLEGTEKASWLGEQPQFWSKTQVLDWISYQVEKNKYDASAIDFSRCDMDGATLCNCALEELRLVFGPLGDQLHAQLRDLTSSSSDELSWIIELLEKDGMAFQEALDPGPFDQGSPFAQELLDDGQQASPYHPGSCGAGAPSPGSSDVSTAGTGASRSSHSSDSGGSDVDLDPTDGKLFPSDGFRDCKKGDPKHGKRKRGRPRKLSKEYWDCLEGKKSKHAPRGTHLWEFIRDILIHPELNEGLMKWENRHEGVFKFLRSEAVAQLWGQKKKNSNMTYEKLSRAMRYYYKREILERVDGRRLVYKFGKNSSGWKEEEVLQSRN
# Outline: as §1
# ERF = target: T7, ERF (Homo sapiens, UniProt P50548 1-548)
# T7 sequence: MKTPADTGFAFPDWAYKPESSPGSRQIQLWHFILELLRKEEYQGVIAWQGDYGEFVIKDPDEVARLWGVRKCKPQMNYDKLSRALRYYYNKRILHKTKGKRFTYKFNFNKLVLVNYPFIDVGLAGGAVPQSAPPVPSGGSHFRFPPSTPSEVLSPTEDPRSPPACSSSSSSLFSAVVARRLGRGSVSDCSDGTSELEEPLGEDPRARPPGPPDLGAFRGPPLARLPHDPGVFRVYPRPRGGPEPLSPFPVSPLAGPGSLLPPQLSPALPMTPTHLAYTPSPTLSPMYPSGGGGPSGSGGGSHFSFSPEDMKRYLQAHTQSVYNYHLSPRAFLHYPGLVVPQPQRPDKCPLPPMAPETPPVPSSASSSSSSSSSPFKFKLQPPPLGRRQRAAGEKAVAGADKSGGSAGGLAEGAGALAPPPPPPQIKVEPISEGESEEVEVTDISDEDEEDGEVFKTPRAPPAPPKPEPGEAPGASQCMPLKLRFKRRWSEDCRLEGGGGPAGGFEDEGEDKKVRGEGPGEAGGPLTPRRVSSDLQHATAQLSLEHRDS
# Outline: as §1
# ETV3L = target: T8, ETV3L (Homo sapiens, UniProt Q6ZN32 1-361)
# T8 sequence: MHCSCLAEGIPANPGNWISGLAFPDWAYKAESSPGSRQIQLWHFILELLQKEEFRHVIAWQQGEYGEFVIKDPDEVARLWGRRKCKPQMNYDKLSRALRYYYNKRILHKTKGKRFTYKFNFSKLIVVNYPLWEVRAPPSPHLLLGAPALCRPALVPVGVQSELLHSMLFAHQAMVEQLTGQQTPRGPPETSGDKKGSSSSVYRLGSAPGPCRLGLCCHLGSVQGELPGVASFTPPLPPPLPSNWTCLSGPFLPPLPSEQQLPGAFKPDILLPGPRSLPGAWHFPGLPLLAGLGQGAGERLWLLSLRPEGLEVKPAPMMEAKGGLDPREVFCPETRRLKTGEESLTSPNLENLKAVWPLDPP
# Outline: as §1
# ETS2 = target: T9, ETS2 (Homo sapiens, UniProt P15036 1-469)
# T9 sequence: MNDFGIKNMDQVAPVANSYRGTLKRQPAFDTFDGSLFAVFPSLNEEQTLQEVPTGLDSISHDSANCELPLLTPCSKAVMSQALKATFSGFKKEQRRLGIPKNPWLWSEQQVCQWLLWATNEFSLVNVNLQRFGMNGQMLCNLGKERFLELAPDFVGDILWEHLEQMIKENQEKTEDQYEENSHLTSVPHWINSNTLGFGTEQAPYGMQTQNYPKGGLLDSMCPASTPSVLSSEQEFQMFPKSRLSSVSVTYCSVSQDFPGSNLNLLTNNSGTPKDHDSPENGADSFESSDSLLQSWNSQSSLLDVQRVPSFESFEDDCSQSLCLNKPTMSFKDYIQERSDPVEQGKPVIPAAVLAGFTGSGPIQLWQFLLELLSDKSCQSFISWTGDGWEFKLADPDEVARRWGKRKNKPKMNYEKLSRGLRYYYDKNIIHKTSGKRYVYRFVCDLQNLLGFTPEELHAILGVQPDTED
# Outline: as §1
# ETV7 = target: T10, ETV7 (Homo sapiens, UniProt Q9Y603 1-341)
# T10 sequence: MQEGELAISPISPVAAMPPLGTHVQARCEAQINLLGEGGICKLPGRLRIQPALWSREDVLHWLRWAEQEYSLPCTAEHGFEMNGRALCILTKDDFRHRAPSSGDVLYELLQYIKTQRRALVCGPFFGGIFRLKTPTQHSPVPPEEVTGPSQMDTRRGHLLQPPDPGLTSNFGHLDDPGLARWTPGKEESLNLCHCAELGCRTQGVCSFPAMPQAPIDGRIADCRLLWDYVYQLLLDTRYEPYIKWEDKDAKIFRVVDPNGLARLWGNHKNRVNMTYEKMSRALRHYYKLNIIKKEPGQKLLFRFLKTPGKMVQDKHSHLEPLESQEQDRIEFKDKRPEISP
# Outline: as §1
# ETV6 = ETV6 (Homo sapiens, UniProt P41212 1-452)
# Outline: as §1
# Chain of ETV5 (P41161 whole entry): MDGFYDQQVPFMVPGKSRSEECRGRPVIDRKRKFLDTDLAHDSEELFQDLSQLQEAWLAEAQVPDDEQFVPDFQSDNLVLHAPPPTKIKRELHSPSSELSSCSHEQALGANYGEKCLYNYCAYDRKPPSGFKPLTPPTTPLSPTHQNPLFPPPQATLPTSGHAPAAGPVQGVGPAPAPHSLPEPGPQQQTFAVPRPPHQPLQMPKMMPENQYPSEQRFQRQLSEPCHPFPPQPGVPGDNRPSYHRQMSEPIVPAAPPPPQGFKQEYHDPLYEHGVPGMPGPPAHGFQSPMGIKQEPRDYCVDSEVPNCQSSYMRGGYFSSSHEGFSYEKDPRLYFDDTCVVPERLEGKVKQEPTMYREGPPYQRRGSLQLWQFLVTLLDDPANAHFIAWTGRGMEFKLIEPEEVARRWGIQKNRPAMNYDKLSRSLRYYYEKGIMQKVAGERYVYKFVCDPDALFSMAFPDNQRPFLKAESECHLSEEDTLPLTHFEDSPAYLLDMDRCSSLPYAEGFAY
# Chain of ETV6 (P41212 whole entry): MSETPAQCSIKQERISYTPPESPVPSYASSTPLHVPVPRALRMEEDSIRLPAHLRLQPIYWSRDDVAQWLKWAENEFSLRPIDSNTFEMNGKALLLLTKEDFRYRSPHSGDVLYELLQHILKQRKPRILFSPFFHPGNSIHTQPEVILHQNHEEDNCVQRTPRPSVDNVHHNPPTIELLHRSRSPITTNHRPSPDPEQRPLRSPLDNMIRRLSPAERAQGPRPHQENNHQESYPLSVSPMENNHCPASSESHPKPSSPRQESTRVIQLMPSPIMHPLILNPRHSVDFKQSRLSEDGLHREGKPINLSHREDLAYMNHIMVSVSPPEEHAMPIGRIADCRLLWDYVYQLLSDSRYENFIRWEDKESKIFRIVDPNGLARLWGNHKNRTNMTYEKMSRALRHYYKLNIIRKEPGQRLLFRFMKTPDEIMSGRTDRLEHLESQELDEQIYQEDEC
sequence,measurement,setting,value
GTAGTT,binding signal,FLI1,"1.1 fold enrichment (6-mer frequency, TF over GST control)"
same,binding signal,GABPA,"1.05 fold enrichment (6-mer frequency, TF over GST control)"
same,binding signal,ERG,"1.01 fold enrichment (6-mer frequency, TF over GST control)"
same,binding signal,EHF,"1.07 fold enrichment (6-mer frequency, TF over GST control)"
same,binding signal,SPI1,"1.01 fold enrichment (6-mer frequency, TF over GST control)"
same,binding signal,ETV5,"1.04 fold enrichment (6-mer frequency, TF over GST control)"
same,binding signal,ETV2,"1.04 fold enrichment (6-mer frequency, TF over GST control)"
same,binding signal,ELF3,"1.09 fold enrichment (6-mer frequency, TF over GST control)"
same,binding signal,ERF,"1.07 fold enrichment (6-mer frequency, TF over GST control)"
same,binding signal,ETV3L,"1.01 fold enrichment (6-mer frequency, TF over GST control)"
same,binding signal,ETS2,"1.02 fold enrichment (6-mer frequency, TF over GST control)"
same,binding signal,ETV7,"1.03 fold enrichment (6-mer frequency, TF over GST control)"
same,binding signal,ETV6,"1.08 fold enrichment (6-mer frequency, TF over GST control)"
